Measured values as given in PubChem BioAssay (NCATS).
Records with an inconclusive call do not appear. Entries that show only a call come without a potency. Activity calls are given as the source filed them. Calls follow the shape of the dose curve; as a rule, active = well fitted cell-killing curve with a large enough effect; inconclusive = small, poorly fitted or top-dose-only effect; inactive = flat fitted curve, though single readings scatter.

assay: Cellular viability qHTS for adrenocortical cancer (ACC) cell line NCI-H295R (AID 1963990); conditions: CellTiter-Glo ATP luminescence, 48 h; series mostly up to 46.1 µM; also: nearly all actives have a fitted effect of over 60% in size
Summary of the method: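 CellTiter-Glo ATP luminescence, read 48 h after compound addition, measured viability of NCI-H295R adrenocortical cells grown serum-free with ITS. Final concentrations spanned up to 46 uM. Data normalized to DMSO and doxorubicin, fitted for IC50 and maximal response.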

SMILES	Potency
CC(C)c1c(C(=O)Nc2ccccc2)c(-c2ccccc2)c(-c2ccc(F)cc2)n1CC[C@@H](O)C[C@@H](O)CC(=O)O	inactive
Nc1cc(=O)[nH]c(N)n1	inactive
CCCCNc1ncc2c(-c3ccc(F)cc3)nn(CC3CCC(N)CC3)c2n1 (stereo not given)	7.15 µM (active)
CC(C)c1cc(CNc2nc(Nc3cc(C4CC4)[nH]n3)cc(N3CCN(C)CC3)n2)on1	1.58 µM (active)
COc1cc(-c2ccc(=O)[nH]n2)ccc1OC(F)F	inactive
OCCN1CCN(CC/C=C2/c3ccccc3Sc3ccc(C(F)(F)F)cc32)CC1	16.4 µM (active)
CN[C@@H]1[C@@H](O)[C@@H](O[C@@H]2[C@H](O)[C@H](O[C@H]3OC(CN)=CC[C@H]3N)[C@@H](N)C[C@H]2N)OCC1(C)O (stereo not given in full)	inactive
N=C1CCCN1Cc1[nH]c(=O)[nH]c(=O)c1Cl	inactive
CN(C)CCOc1ccc(/C(=C(/CCCl)c2ccccc2)c2ccccc2)cc1	8.91 µM (active)
CC(=O)OCC[N+](C)(C)C	inactive
CC(C)(O)CC[C@@H](O)[C@](C)(O)[C@H]1CC[C@@]2(O)C3=CC(=O)[C@@H]4C[C@@H](O)[C@@H](O)C[C@]4(C)[C@H]3CC[C@]12C	inactive
Nc1c2c(nc3c1CCC3)CCCC2	inactive
NCC1CCC(C(=O)O)CC1 (stereo not given)	inactive
C[C@]12CC[C@@H]3c4ccc(O)cc4CC[C@H]3[C@@H]1CC[C@@H]2O	7.94 µM (active)
COC(=O)[C@H]1[C@@H](O)[C@@]2(O)c3c(OC)cc(O[C@@H]4O[C@@H]([C@@H](O)CO)CO[C@H]4OC)cc3O[C@@]2(c2ccc(OC)cc2)[C@@H]1c1ccccc1	inactive
CCC(=O)N1CCOc2c(cc(-c3cc(OC)cc(OC)c3)cc2C(=O)N[C@H]2CCCN(C)C2)C1	inactive
O=C(Nc1ccc(Oc2ccc(Cl)cc2)c(Cl)c1)c1cc(I)cc(I)c1O	20.6 µM (active)
CN(C)CCCN1c2ccccc2CCc2ccc(Cl)cc21	25.1 µM (active)
Cc1nnc(C[C@@H]2C=C(c3ccc(Cl)cc3)c3ccccc3-n3c(C)nnc32)o1	6.31 µM (active)
CCCNC(C)C(=O)Nc1c(C)csc1C(=O)OC (stereo not given)	inactive

SMILES	Potency
C[C@@H](Nc1ncnc2[nH]c(-c3ccc(O)cc3)cc12)c1ccccc1	11.2 µM (active)
C=CC(=O)Nc1cc(Nc2nccc(-c3cn(C)c4ccccc34)n2)c(OC)cc1N(C)CCN(C)C	3.98 µM (active)
O=C(O)C(Cc1cc(I)c(O)c(I)c1)c1ccccc1 (stereo not given)	inactive
C=CC(=O)N1CC(N2CCN(C(=O)CNc3cc(C4(C)CC4)c(Cl)cc3O)CC2)C1	15.8 µM (active)
C[N+](C)(CCOc1ccccc1)Cc1cccs1	inactive
Cc1cc(F)c(C(=O)Nc2cccc(-c3nncn3C(C)C)n2)cc1-n1cnc(C2CC2)c1	14.1 µM (active)
c1ccc(-c2cc(CCC3CCNCC3)c3ccccc3n2)cc1	15.8 µM (active)
C[C@H]1O[C@H](O[C@H]2[C@H](O)[C@@H](O)[C@@H](O[C@H]3[C@H](O)[C@@H](O)C(O)O[C@@H]3CO)O[C@@H]2CO)[C@H](O)[C@@H](O)[C@@H]1N[C@H]1C=C(CO)[C@@H](O)[C@H](O)[C@H]1O (stereo not given in full)	inactive
CCOC(=O)c1cnc2c(cnn2CC)c1NN=C(C)C	inactive
CN1CCC[C@@H]1c1cccnc1	inactive
CC(C)(C)C(O)/C=C/c1ccc2c(c1)OCO2 (stereo not given)	inactive
C/C=C/C/C=C/CCC(=O)[C@H]1O[C@H]1C(N)=O	20 µM (active)
O=C1CC2(CCCC2)CC(=O)N1CCNCC1COc2ccccc2O1 (stereo not given)	inactive
Cc1ccc(Nc2nnc(Cc3ccncc3)c3ccccc23)cc1Br	inactive
C[C@@H](Oc1cc(C(=O)Nc2ccc(C(=O)N3CCN(C)CC3)cc2)nnc1N)c1c(Cl)ccc(F)c1Cl	2.82 µM (active)
CC(O)C(=O)O (stereo not given)	inactive
CCCCC1(COC(=O)CCC(=O)O)C(=O)N(c2ccccc2)N(c2ccccc2)C1=O	inactive
CCCCCCCCCCCCCCCC[N+](C)(C)CC	7.31 µM (active)
C#C[C@]1(O)CC[C@H]2[C@@H]3CCc4cc(O)ccc4[C@H]3CC[C@@]21C	3.55 µM (active)
CN(C)C[C@@H]1CCn2cc(c3ccccc32)C2=C(C(=O)NC2=O)c2cn(c3ccccc23)CCO1	31.6 µM (active)
